DT40 TDP1 CPT: qHTS for Inhibitors of human tyrosyl-DNA phosphodiesterase 1 (TDP1): qHTS in cells in presence of CPT; chicken DT40 Tdp1-/-;hTDP1 cells + 20 nM CPT, ATP luminescence, 48 h; Potency, µM (top dose mostly 46.2 µM), for inactives: at the highest dose activity change, negative = growth inhibition, most hits filed as inhibitors; 12% of 420,000 active; AID 686979, 2013; further: potency means the concentration at half of the fitted maximal effect; nearly all actives have a fitted effect of over 55% in size
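Chicken DT40 Tdp1-/- cells complemented with human TDP1, 400 cells/well, exposed to compounds plus 20 nM camptothecin for at least 48 h at 37 C; viability read as ATP content by CellTiter-Glo luminescence.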
HT1080 IDH1KD tx: qHTS for induction of synthetic lethality in tumor cells producing 2HG: qHTS for the HT-1080-IDH1KD cell line; HT-1080 IDH1 knockdown viability, ATP luminescence, 48 h; 2% of 360,000 active; Potency, µM (titrated, usually from 46.1 µM), without a hit: top-dose activity, negative = toxicity, most hits filed as cytotoxic; AID 686971, 2013;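 further: potency means the concentration at half of the fitted maximal effect; 0% = DMSO wells and -100% = cell-free medium wells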
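Cytotoxicity counter-line: IDH1KD HT-1080, 48 h, CellTiter-Glo. Curves classed by r2, magnitude and activity.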
HT1080-NT tox: qHTS for induction of synthetic lethality in tumor cells producing 2HG: qHTS for the HT-1080-NT fibrosarcoma cell line. AID 686970, 2013. 1.6% of 360,000 active. HT-1080-NT fibrosarcoma viability, CellTiter-Glo ATP luminescence, 48 h. Potency, µM (highest dose often 46.1 µM), for inactives: top-dose activity, negative = less viability, hits mostly cytotoxic;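 further: NT is the 2HG producing partner of a matched IDH1 knockdown line; potency means the concentration at half of the fitted maximal effect; 0% = DMSO-treated cells and -100% = media-only wells without cells; nearly all actives have a fitted effect of over 55% in size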
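750 cells/well, RPMI + 5% FBS; 2 h settle, compound pin-transfer, 48 h at 37 degrees C. CellTiter-Glo 10 min RT, luminescence. Normalized to DMSO and media-only wells.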
TDP1 cell noCPT: qHTS for Inhibitors of human tyrosyl-DNA phosphodiesterase 1 (TDP1): qHTS in cells in absence of CPT | DT40 Tdp1-/- hTDP1 cells, no CPT, ATP luminescence, 48 h | Potency, µM (series often up to 46.2 µM), without a hit: top-dose activity change, negative = growth inhibition, most hits filed as inhibitors | 15% of 420,000 active; further: potency means the concentration at half of the fitted maximal effect; nearly all actives have a fitted effect of over 55% in size
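Cells were dispensed at 400 per well, compounds added by pin tool, plates incubated ≥48 hr at 37 °C, then CellTiter-Glo added for 30 min at room temperature before luminescence reading. Line: DT40 Tdp1-/- complemented with hTDP1; camptothecin omitted.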
IL-1B inflam inh: qHTS for Inhibitors of Inflammasome Signaling: IL-1-beta AlphaLISA Primary Screen; 4.7% of 360,000 active; activity change, % at 57.5 µM; THP-1 LPS/ATP IL-1B secretion, AlphaLISA, 16 h; hits give low values; in the data active means activity change below about -50%; inconclusive means mostly about -30% to -49%
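THP-1 cells pretreated 1 hr with compounds (up to 57.5 uM final), then stimulated with LPS (250 ng/mL final) plus ATP (1.25 mM final); secreted IL-1B measured by AlphaLISA after 16 hr, decreased signal indicating inhibition.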
* hit, by the source's call; ? = inconclusive; · = no result given; [ ] = remark or other dose. Sampled rows, rich in hits. Any-hit rate of the full collection: about 19%. Unless noted, the call rests on the fitted dose curve; in most records, active means well fitted curve in the direction sought with a large enough effect; inconclusive means small, poorly fitted or top-dose-only effect, or another doubt; inactive means no such curve, though single readings can be large; an effect the other way counts as inactive or inconclusive. Unless noted, on the % scale 0 is the no-effect control and ±100 the full control effect.

SMILES	DT40 TDP1 CPT	HT1080 IDH1KD tx	HT1080-NT tox	TDP1 cell noCPT	IL-1B inflam inh
CC1CCc2sc(C(=O)NCc3ccccn3)cc2C1 (stereo unspecified)	18.4µM*	-0.5%	-5.4%	16.4µM*	-14.3
O=c1[nH]c(CSc2nnc(COc3ccccc3)n2-c2ccccc2)nc2ccccc12	-1.3%	?	?	-29.3%	-4.1
Cc1ccc(NC(=O)N2CCN3CCCCC3C2)cc1C (stereo unspecified)	2.0%	·	·	-1.6%	·
C[C@H]1CN=C(Nc2ccccc2)N1CCC1CCCCC1	18.4µM*	-1.9%	7.4%	?	0.0
C=C(c1ccc2ccccc2n1)c1cccs1	11.2µM*	·	·	14.1µM*	·
Cc1cc(=O)[nH]c(SCC(=O)Nc2ccc(C)c(S(=O)(=O)N3CCCCC3)c2)n1	-23.4%	-11.6%	-1.3%	-15.5%	49.3
CCOC(=O)/C=c1/s/c(=C/c2ccccc2OC)c(=O)n1CC(=O)N1CCOCC1	?	6.5%	4.2%	-46.3%	-13.0
O=C(Nc1ccccc1N1CCOCC1)C1CCN(S(=O)(=O)c2ccccc2F)CC1	0.9%	13.5%	19.6%	0.2%	-1.0
COc1ccc(CN2C(=O)NC3(CCCCCC3)C2=O)cc1F	16.4µM*	8.2%	10.1%	14.6µM*	4.6
O=C(COc1ccccc1)NCC(c1ccco1)N1CCN(c2ccc(F)cc2)CC1 (stereo unspecified)	?	-1.8%	-18.1%	?	-53.7*
COc1ccc(S(=O)(=O)NCCS(=O)(=O)N2CCN(c3ccccc3)CC2)cc1C	18.4µM*	·	·	23.1µM*	·
CN(Cc1ccccc1)C(=O)COC(=O)c1cc(NS(=O)(=O)c2cccs2)ccc1O	?	?	-2.1%	?	26.2
O=C(Nc1ccc(N2CCCCC2)cc1)c1ccc2c(c1)OCCO2	?	-27.9%	-6.7%	?	-27.3
O=C(N/N=C/c1cc(Cl)ccc1O)C(=O)Nc1ccccc1OC(F)(F)C(F)F	2.06µM*	?	?	1.84µM*	39.4
COCCSc1nnc(NC(=O)CCS(=O)(=O)c2ccccc2)s1	7.31µM*	23.1µM*	?	13µM*	-103.1*
CCOc1cc(C=NNC(=O)N(c2ccccc2)c2ccccc2)ccc1O	29.1µM*	?	?	16.4µM*	-15.8
C[C@@H]1CN(Cc2ccc3c(c2)CN(Cc2cccn2-c2ccc(Cl)cn2)CCO3)C[C@H](C)O1	6.7%[9.04 µM]	·	·	-7.4%	·
CCC(=O)Nc1ccc(C)cc1-c1nc2ccccc2n(CC(=O)Nc2ccccc2Cl)c1=O	?	·	·	-23.3%	·
O=C1Nc2ccc(Br)cc2C1=C1CCCCC1	?	16.4µM*	?	23.1µM*	29.0
COc1ccc(C(=O)Nc2nc3c(s2)CCCC3)cc1Cl	?	·	·	14.6µM*	·
CN(NS(=O)(=O)c1ccc(Cl)cc1)c1ncc(C(F)(F)F)cc1Cl	?	-1.6%	-1.3%	?	-6.0
Cc1ccc(N(Cc2ccccc2)C(=O)Cc2ccc(S(=O)(=O)N3CCOCC3)s2)cc1	?	0.8%	2.3%	?	0.8

Bioassay records deposited in PubChem BioAssay by National Center for Advancing Translational Sciences (NCATS).
